Experimental data: PubChem BioAssay (NCI)
The panel holds about 79,000 compounds, 15% with a hit somewhere; the sample as a whole holds those more often. Calls of active or inactive are those of the source. Cut-off read from the data, not from the text of the source: active = growth inhibition above about 70%; inactive = the rest.

Tests used:
[1] = NCI Yeast Anticancer Drug Screen. Data for the rad52 strain (AID 147);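 note: 0% = growth of vehicle-treated control cultures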; conditions: S. cerevisiae rad52 mutant growth inhibition, hits give high values
Outline: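 Genetically altered yeast (DNA damage repair defect) treated with compound; inhibition calculated relative to vehicle.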

[2] = NCI Yeast Anticancer Drug Screen. Data for the wt1 strain (AID 149);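 note: 0% = growth of vehicle-treated wt1 cultures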; conditions: S. cerevisiae wt1 strain (SPY 50644) growth inhibition, hits give high values
Outline: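 Vehicle-normalised growth inhibition; strain wt1; compound exposure.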

[3] = NCI Yeast Anticancer Drug Screen. Data for the rad50EPP+ strain (AID 151);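 note: 0% = growth of vehicle-treated control cultures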; conditions: S. cerevisiae rad50 mutant strain, hits give high values
Outline: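 Strain rad50EPP+; compound exposure; % growth inhibition vs vehicle.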

[4] = NCI Yeast Anticancer Drug Screen. Data for the mgt1 strain (AID 153); conditions: S. cerevisiae mgt1 mutant growth inhibition, hits give high values
Outline: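 Read-out: yeast growth inhibition vs vehicle control. Strain mgt1, drawn from a panel altered in DNA damage repair or cell cycle control.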

[5] = NCI Yeast Anticancer Drug Screen. Data for the rad14 strain (AID 159);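 note: 0% = growth of vehicle-treated control cultures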; conditions: S. cerevisiae rad14 strain growth inhibition, hits give high values
Outline: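 Vehicle-treated cultures served as the baseline for growth inhibition of a DNA repair-mutant yeast strain exposed to each compound.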

[6] = NCI Yeast Anticancer Drug Screen. Data for the CLN2oe strain (AID 163);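 note: 0% = growth of vehicle-only control cultures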; conditions: S. cerevisiae CLN2oe strain, hits give high values
Outline: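 Strain altered in cell-cycle control, incubated with compound; growth compared to solvent-treated controls.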

[7] = NCI Yeast Anticancer Drug Screen. Data for the wt2 strain (AID 169);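 note: 0% = growth of vehicle-treated yeast cultures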; conditions: S. cerevisiae wt2 strain growth inhibition, hits give high values
Outline: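 Steps: yeast strain treated with compound; growth recorded; inhibition calculated relative to cultures given vehicle alone.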

[8] = NCI Yeast Anticancer Drug Screen. Data for the mlh1 strain (AID 171);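 note: 0% = growth of vehicle-treated control cultures of the same strain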; conditions: S. cerevisiae mlh1 strain growth inhibition, hits give high values
Outline: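 Yeast screen: mutant strain plus compound, growth scored against vehicle control wells.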

[9] = NCI Yeast Anticancer Drug Screen. Data for the sgs1 strain (AID 173);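 note: 0% = growth of vehicle-only control cultures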; conditions: S. cerevisiae sgs1 mutant, hits give high values
Outline: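 Inhibition of yeast growth served as the measure. The mutant strain was treated with each compound, and growth was normalised to cultures receiving vehicle alone.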

[10] = NCI Yeast Anticancer Drug Screen. Data for the rad18 strain (AID 177); conditions: S. cerevisiae rad18 mutant growth inhibition, hits give high values
Outline: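 Inhibition values reflect reduced yeast growth compared with vehicle-treated controls, using a strain engineered with a DNA damage repair defect.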

[11] = NCI Yeast Anticancer Drug Screen. Data for the rad50 strain (AID 155);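 note: 0% = growth of vehicle-only cultures of the same strain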; conditions: S. cerevisiae rad50 strain growth inhibition, hits give high values
Outline: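 A DNA repair-deficient yeast mutant serves as the test organism; compound-induced growth inhibition is calculated against vehicle-treated cells.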

[12] = NCI Yeast Anticancer Drug Screen. Data for the mec2-1 strain (AID 157); conditions: S. cerevisiae mec2-1 strain, hits give high values
Outline: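 Cells of the genetically defined mec2-1 yeast strain are incubated with test compound. Inhibition of growth is calculated against vehicle-treated controls.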

[13] = NCI Yeast Anticancer Drug Screen. Data for the sgs1 mgt1 strain (AID 161);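 note: 0% = growth of cultures given vehicle only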; conditions: S. cerevisiae sgs1 mgt1 strain, hits give high values
Outline: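 Read-out: growth inhibition vs vehicle controls. Cells: mutant yeast strain deficient in DNA damage repair.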

[14] = NCI Yeast Anticancer Drug Screen. Data for the cln2 rad14 strain (AID 165);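 note: 0% = growth equal to vehicle treated cultures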; conditions: S. cerevisiae cln2 rad14 strain, hits give high values
Outline: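 The screen exposed genetically defined yeast (cln2 rad14) to test compounds and scored growth inhibition relative to vehicle-treated controls.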

[15] = NCI Yeast Anticancer Drug Screen. Data for the bub3 strain (AID 167); conditions: S. cerevisiae bub3 mutant strain, hits give high values
Outline: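 Inhibition values come from growth of compound-treated mutant yeast normalised to vehicle-treated controls.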

[16] = NCI Yeast Anticancer Drug Screen. Data for the mlh1 rad18 strain (AID 175); conditions: S. cerevisiae mlh1 rad18 strain growth inhibition, hits give high values
Outline: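 Compound-treated yeast growth, normalised to vehicle controls. Strain bears defined DNA repair mutations.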

[17] = at 5.0 µM (retest, dose inferred, filed as 0.5)
[18] = at 50.0 µM (retest, dose inferred, filed as 5.0)

Measured: growth inhibition

[Pt].c1ccc(P(CCP(c2ccccc2)c2ccccc2)CCP(c2ccccc2)c2ccccc2)cc1
inactive: [1]; at 1.2 µM -15% | [1]; at 3.7 µM 2% | [1]; at 11.0 µM 7% | [2]; at 1.2 µM -1% | [2]; at 3.7 µM 6% | [2]; at 11.0 µM 19% | [3]; at 1.2 µM -8% | [3]; at 3.7 µM -1% | [3]; at 11.0 µM 11% | [3]; at 33.0 µM 61% | [4]; at 1.2 µM -5% | [4]; at 3.7 µM -18% | [4]; at 11.0 µM 2% | [5]; at 1.2 µM 4% | [5]; at 3.7 µM -2% | [5]; at 11.0 µM 22% | [6]; at 1.2 µM -18% | [6]; at 3.7 µM -4% | [6]; at 11.0 µM 4% | [7]; at 1.2 µM -7% | [7]; at 3.7 µM -4% | [7]; at 11.0 µM 2% | [8]; at 1.2 µM 5% | [8]; at 3.7 µM -5% | [8]; at 11.0 µM -1% | [9]; at 1.2 µM 2% | [9]; at 3.7 µM 5% | [9]; at 11.0 µM 41% | [10]; at 1.2 µM -33% | [10]; at 3.7 µM 6% | [10]; at 11.0 µM 20%
active: [1]; at 33.0 µM 89% | [1]; at 100.0 µM 84% | [2]; at 33.0 µM 94% | [2]; at 100.0 µM 90% | [3]; at 100.0 µM 85% | [4]; at 33.0 µM 92% | [4]; at 100.0 µM 94% | [5]; at 33.0 µM 81% | [5]; at 100.0 µM 91% | [6]; at 33.0 µM 95% | [6]; at 100.0 µM 88% | [7]; at 33.0 µM 83% | [7]; at 100.0 µM 93% | [8]; at 33.0 µM 94% | [8]; at 100.0 µM 92% | [9]; at 33.0 µM 96% | [9]; at 100.0 µM 94% | [10]; at 33.0 µM 94% | [10]; at 100.0 µM 83%

O=Cc1coc2ccccc2c1=O
active: [3]; at 100.0 µM 91% | [12]; [18] 70% | [5]; at 100.0 µM 95% | [13]; [18] 98% | [13]; at 50.0 µM 89.7% | [14]; at 50.0 µM 75.2% | [15]; [18] 87% | [15]; at 50.0 µM 88.8% | [7]; at 100.0 µM 99%
inactive: [1]; at 1.2 µM -9% | [1]; at 3.7 µM 3% | [1]; at 11.0 µM 11% | [1]; at 33.0 µM 22% | [1]; at 100.0 µM 48% | [2]; at 1.2 µM 10% | [2]; at 3.7 µM 19% | [2]; at 11.0 µM 18% | [2]; at 33.0 µM 22% | [2]; at 100.0 µM 42% | [3]; at 1.2 µM 2% | [3]; at 3.7 µM 11% | [3]; at 11.0 µM 28% | [3]; at 33.0 µM 66% | [11]; at 1.2 µM -23% | [11]; at 3.7 µM 10% | [11]; [17] 12% | [11]; at 11.0 µM 17% | [11]; at 33.0 µM 24% | [11]; [18] 26% | [11]; at 50.0 µM 20.4% | [11]; at 100.0 µM 57% | [12]; at 1.2 µM -7% | [12]; at 3.7 µM 12% | [12]; [17] -15% | [12]; at 11.0 µM 18% | [12]; at 33.0 µM 18% | [12]; at 50.0 µM 35.2% | [12]; at 100.0 µM 65% | [5]; at 1.2 µM -16% | [5]; at 3.7 µM -7% | [5]; at 11.0 µM 8% | [5]; at 33.0 µM 16% | [13]; [17] 9% | [6]; at 1.2 µM -1% | [6]; at 3.7 µM 25% | [6]; at 11.0 µM 27% | [6]; at 33.0 µM 2% | [6]; at 100.0 µM 40% | [14]; [17] 6% | [14]; [18] 19% | [15]; at 1.2 µM 5% | [15]; at 3.7 µM 13% | [15]; [17] 2% | [15]; at 11.0 µM 8% | [15]; at 33.0 µM 15% | [15]; at 100.0 µM 51% | [7]; at 1.2 µM -17% | [7]; at 3.7 µM -11% | [7]; at 11.0 µM 3% | [7]; at 33.0 µM 12% | [8]; at 1.2 µM 1% | [8]; at 3.7 µM 5% | [8]; at 11.0 µM 24% | [8]; at 33.0 µM 30% | [8]; at 100.0 µM 61% | [9]; at 1.2 µM 0% | [9]; at 3.7 µM 14% | [9]; at 11.0 µM 23% | [9]; at 33.0 µM 32% | [9]; at 100.0 µM 60% | [16]; [17] -1% | [16]; [18] 16% | [16]; at 50.0 µM 62.4% | [10]; at 1.2 µM 5% | [10]; at 3.7 µM 19% | [10]; at 11.0 µM 18% | [10]; at 33.0 µM 20% | [10]; at 100.0 µM 67%

S=c1cn[nH]c2ccc(Br)cc12
inactive: [1]; at 1.2 µM -1% | [1]; at 3.7 µM 8% | [1]; at 11.0 µM 10% | [1]; at 33.0 µM 52% | [2]; at 1.2 µM -5% | [2]; at 3.7 µM -6% | [2]; at 11.0 µM -11% | [2]; at 33.0 µM 1% | [2]; at 100.0 µM 43% | [3]; at 1.2 µM -2% | [3]; at 3.7 µM -1% | [3]; at 11.0 µM 17% | [11]; at 1.2 µM -3% | [11]; at 3.7 µM -9% | [11]; [17] -152% | [11]; at 11.0 µM 13% | [11]; [18] 66% | [11]; at 50.0 µM 69.5% | [12]; at 1.2 µM 2% | [12]; at 3.7 µM -3% | [12]; [17] -53% | [12]; at 11.0 µM -6% | [12]; at 33.0 µM 8% | [12]; [18] -9% | [12]; at 50.0 µM 56.3% | [12]; at 100.0 µM 53% | [5]; at 1.2 µM 2% | [5]; at 3.7 µM 4% | [5]; at 11.0 µM 5% | [5]; at 33.0 µM 30% | [5]; at 100.0 µM 62% | [13]; [17] -58% | [13]; [18] 61% | [13]; at 50.0 µM 68.9% | [6]; at 1.2 µM -4% | [6]; at 3.7 µM -4% | [6]; at 11.0 µM -5% | [6]; at 33.0 µM 40% | [14]; [17] -68% | [14]; [18] -20% | [14]; at 50.0 µM 35.9% | [15]; at 1.2 µM -12% | [15]; at 3.7 µM -9% | [15]; [17] -79% | [15]; at 11.0 µM -12% | [15]; at 33.0 µM 52% | [15]; [18] 60% | [7]; at 1.2 µM -4% | [7]; at 3.7 µM -3% | [7]; at 11.0 µM -5% | [7]; at 33.0 µM 20% | [7]; at 100.0 µM 40% | [8]; at 1.2 µM 4% | [8]; at 3.7 µM -7% | [8]; at 11.0 µM -5% | [8]; at 33.0 µM 46% | [9]; at 1.2 µM -2% | [9]; at 3.7 µM -6% | [9]; at 11.0 µM -5% | [9]; at 33.0 µM 61% | [16]; [17] -109% | [10]; at 1.2 µM 0% | [10]; at 3.7 µM 2% | [10]; at 11.0 µM 26%
active: [1]; at 100.0 µM 74% | [3]; at 33.0 µM 70% | [3]; at 100.0 µM 83% | [11]; at 33.0 µM 78% | [11]; at 100.0 µM 85% | [6]; at 100.0 µM 76% | [15]; at 50.0 µM 77% | [15]; at 100.0 µM 72% | [8]; at 100.0 µM 73% | [9]; at 100.0 µM 85% | [16]; [18] 75% | [16]; at 50.0 µM 85.6% | [10]; at 33.0 µM 86% | [10]; at 100.0 µM 89%
